Hits are enriched below; roughly 11% of the tested compounds scored in any of these assays.
BAZ2B inh: blocks human BAZ2B; Q9UIF8; AlphaScreen BAZ2B-H3K14Ac peptide displacement; Potency, µM (titrated, usually from 114 µM), most hits filed as inhibitors; actives 4.4% (n = 360,000); further: nearly all actives have a fitted effect of over 60% in size
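Inhibition is scored as reduced AlphaScreen emission. The BAZ2B/b-H3(5-23)K14Ac complex (50 nM each) in PBS pH 7.4, 0.01% Tween-20 meets compound (up to 110 uM) for 30 min at RT before bead addition.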
G9a block: G9a (human) methyltransferase inhibition | Q96KQ7 | G9a H3K9 monomethylation, AlphaScreen, 2 h | Potency, µM (titrated, usually from 102 µM), actives largely listed as inhibitors | actives 8.8% (n = 350,000); further: nearly all actives have a fitted effect of over 75% in size
Target sequence (Q96KQ7 913-1193 limits assumed): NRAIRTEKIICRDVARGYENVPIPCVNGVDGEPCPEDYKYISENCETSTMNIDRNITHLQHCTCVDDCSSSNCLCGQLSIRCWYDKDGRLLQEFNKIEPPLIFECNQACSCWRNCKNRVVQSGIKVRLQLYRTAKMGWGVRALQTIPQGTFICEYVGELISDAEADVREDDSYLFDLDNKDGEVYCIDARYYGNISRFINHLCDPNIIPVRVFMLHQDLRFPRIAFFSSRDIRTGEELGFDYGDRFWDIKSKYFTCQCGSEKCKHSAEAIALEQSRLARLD
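Readings reflect AlphaScreen signal from monomethyl-H3K9 antibody detection. HMT at 20 nM; substrate b-H3K9 500 nM; cofactor SAM 20 uM; 2 h RT reaction; compounds tested as titrations in qHTS with 15 min preincubation.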
HP1b binding inh: inhibitors of HP1-beta chromodomain binding to methylated histone tails; P83916; AlphaScreen HP1-beta / biotin-H3K9me3 peptide binding; Potency, µM (doses to about 114 µM), actives largely listed as inhibitors; actives 0.56% (n = 390,000); AID 540317; further: nearly all actives have a fitted effect of over 70% in size
Target sequence (P83916 whole entry, looked up): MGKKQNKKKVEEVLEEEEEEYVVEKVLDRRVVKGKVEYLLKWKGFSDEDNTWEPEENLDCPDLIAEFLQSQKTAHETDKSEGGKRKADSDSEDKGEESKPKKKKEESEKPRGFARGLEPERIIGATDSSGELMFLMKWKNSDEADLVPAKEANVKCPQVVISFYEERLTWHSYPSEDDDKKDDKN
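HP1-beta protein (50 nM final) preincubated 30 min at room temperature with biotinylated H3(1-18)K9me3 peptide (50 nM) in PBS pH 7.4, 0.01% Tween-20, then compound added for 30 min. AlphaScreen streptavidin donor/nickel chelate acceptor beads (10 ug/mL final), 30 min dark, luminescence read.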
JMJD2A Tudor: JMJD2A Tudor domain (human) inhibition; AlphaScreen JMJD2A-Tudor / H3K4me3 peptide binding; Potency, µM (highest dose often 114 µM), usual class: inhibitors; O75164; actives 4.4% (n = 390,000); further: nearly all actives have a fitted effect of over 50% in size
L3MBTL1 inh: blocks human L3MBTL1; actives 0.66% (n = 230,000); AID 485360; Q9Y468; AlphaScreen L3MBTL1–H3K9me1 peptide binding; Potency, µM (titrated, usually from 57.1 µM), most hits filed as inhibitors; further: nearly all actives have a fitted effect of over 60% in size
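Read-out is AlphaScreen signal from streptavidin donor and nickel chelate acceptor beads (10 ug/mL final each) bridging L3MBTL1 (50 nM) and biotinylated K9-monomethylated H3(1-15) peptide (75 nM), after 30 min compound exposure at room temperature.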
A number is an active result; n = inactive; u = inconclusive; x = no result shown; [ ] = dose if it differs, or a comment. The call rests on the fitted dose curve; in most records, active means well fitted inhibition curve with a large enough effect; inconclusive means small, poorly fitted or top-dose-only effect; inactive means no such curve, though single readings can be large or run the other way.

SMILES	BAZ2B inh	G9a block	HP1b binding inh	JMJD2A Tudor	L3MBTL1 inh
CC(C)c1nnc(NC(=O)c2ccc3c(c2)OCO3)s1	n	n	n	n	n
Cc1ccc(-c2ccc(C3C4C=CCC(C)C4C(=O)N3Cc3ccccc3)c(F)c2)cc1 (centres undefined)	x	x	n	n	x
c1cc2c(cc1C1CCCCC1)c1c3n2CCCNC3CCC1 (centres undefined)	35.5µM	17.8µM	u	44.7µM	n
COc1ccc2c(C)cc3n[nH]c(=S)n3c2c1	u	1µM	u	0.71µM	n
Cc1nc(NS(=O)(=O)c2ccccc2)sc1C(=O)NNS(=O)(=O)c1ccccc1	n	50.1µM	n	n	x
CCOC(=O)c1c(C)[nH]c(C(=O)N/N=C/c2cc([N+](=O)[O-])ccc2O)c1C	45µM	u	n	79µM	x
COC(=O)c1ccc(C2Nc3ccc(/C(C)=N/NC(=O)C(OC)c4ccccc4)cc3C3C=CCC32)cc1 (centres undefined)	56.2µM	7.08µM	n	79.4µM	n
COc1cccc(/C=N/Nc2nnc(C)n2N)c1OCc1ccccc1Cl	n	22µM	n	n	n
O=C(CCC1COc2ccccc2O1)Nc1ncccc1O (centres undefined)	u	n	n	50µM	n
O=S(=O)(c1cccc(Cl)c1Cl)N1CCCCC1	n	n	n	n	n
COc1cccc(-c2nc(CS(=O)CC(=O)NCc3ccccc3Cl)c(C)o2)c1 (centres undefined)	n	35µM	n	n	x
Cc1ccc(Cl)cc1N1CCN(C(=O)c2cc(S(=O)(=O)N3CCCC3)cn2C)CC1	n	n	n	n	x
CCOc1ccc(-c2nc(Cn3c(=O)cc(-c4ccccc4)c4c(C)nn(C)c43)c(C)o2)cc1OC	n	n	n	n	x
Cc1cc(C)cc(NS(=O)(=O)c2ccc(-c3cc(C)no3)cc2)c1	n	u	n	n	x
c1ccc(-c2cc(-c3ccccc3)c3c(n2)-c2ccccc2OC3)cc1	n	n	n	n	x
CC(C)C(=O)Nc1nnc(S(=O)(=O)N(C)Cc2ccc(F)cc2)s1	n	u	n	n	x
Cc1ccc(N2CCN(/N=C/C(Cl)=C/c3ccccc3)CC2)cc1	n	n	n	n	n
CCN(CC)CCOc1ccc2c(c1)C(=NO)c1cc(OCCN(CC)CC)ccc1-2	n	u	n	n	n
Cc1ccc(-c2nnc(SCC(=O)N3CCCc4ccccc43)o2)cc1	n	n	n	n	x
CCCCNC(=S)N/N=C/c1ccc(C#N)cc1	n	n	u	89µM	n
COc1ccc2ccccc2c1/C=N/Nc1ccc(Cl)c(C(=O)O)c1	u	45µM	u	n	x
Cc1ccc(/C=C/C(=O)N2CCN(S(=O)(=O)c3ccc(C)c(C)c3)CC2)o1	u	2.82µM	u	44.7µM	n
Cc1cc(Cl)c(OCCOCCN2CCCC(C)C2)c(Br)c1 (centres undefined)	56µM	16µM	n	u	n
CSc1ncc(C(=O)NCc2ccc(Cl)cc2)c(C(F)(F)F)n1	n	n	n	n	x
COc1cc(CN2CCN(Cc3ccc4cc(F)ccc4n3)CC2CCO)cc(OC)c1 (centres undefined)	n	n	n	n	n
SMILES	BAZ2B inh	G9a block	HP1b binding inh	JMJD2A Tudor	L3MBTL1 inh
CCOc1ccc(CNCc2c(C(=O)O)c(C)n(Cc3ccc(C)cc3)c2C)cc1	n	n	n	n	x
O=C(NCCc1ccccc1)C(=O)c1c(-c2ccccc2)cc2ccccn12	u	n	n	n	n
CCOC(=O)c1c(C)c(C(=O)Nc2ccc(N(C)C)cc2)c(C)n1CC	u	2µM	n	u	n
COc1ccc(N2CCN(C(=O)c3ccc(COc4ccc([N+](=O)[O-])cc4)o3)CC2)cc1	u	22µM	u	u	x
Cc1ccc(NCc2ccccc2O)cc1C	u	u	u	50µM	x
N#Cc1ccc(C(=O)NCC(=O)OC(C(=O)Nc2cc(C(F)(F)F)ccc2Cl)c2ccccc2)cc1 (centres undefined)	x	x	x	n	x
Oc1cccc(/C=N/N=C/c2cccc(O)c2O)c1O	n	31.6µM	n	n	n
COc1ccc(OC)c2[nH]c(C(=O)O)cc12	n	u	n	89.1µM	n
Cc1ccccc1Cc1n[nH]c(=S)n1N	n	2.5µM	u	2.8µM	n
O=C(O)c1cccc(N/N=C(\N=Nc2ccccc2)c2ccccc2)c1	14µM	u	35µM	40µM	u
O=C(c1ccco1)N1CCN(C2CCCC2)CC1	n	u	u	3.2µM	n
CC(C)CC(NC(=O)/C(=C\c1ccco1)NC(=O)c1ccco1)C(=O)O (centres undefined)	n	32µM	n	n	x
CC(C)C1Cc2ccccc2-c2[nH]c(=S)[nH]c(=O)c21 (centres undefined)	x	x	n	n	x
Cc1c(C)c(C)c(CN2CCSCC2)c(C)c1C	n	n	n	n	n
Cc1nc2nc(SCC(=O)O)nn2c(C)c1Cc1ccccc1Cl	n	28.2µM	n	n	x
CCc1ccc2nc3sc(C(=O)N4CCc5ccccc54)c(N)c3cc2c1	n	50µM	x	x	n
Cn1c(N)c(C(=O)CSc2nnc(NC3CCCCC3)s2)c(=O)n(C)c1=O	n	50µM	n	n	n
Cc1ccc(-c2nc(Nc3ccc(N4CCOCC4)cc3)c3ccccc3n2)cc1	32µM	x	u	40µM	n
Cc1nn(-c2ccccc2Cl)c(Cl)c1/C=N/Nc1cccc(C(=O)O)c1	u	8.9µM	n	n	u
COc1ccc(N2CC(c3nc(-c4ccccc4C)no3)CC2=O)cc1Cl (centres undefined)	n	n	n	n	x
Cc1ccc2nc(-c3ccco3)c(Nc3ccc4c(c3)OCCO4)n2c1	n	u	n	n	x
Cn1cnc2nc(NCCO)nc(NCc3ccccc3)c21	x	n	x	x	x
CC(C)COc1ccc(C(=O)N2CCCCC2CCN2CCCCC2)cc1 (centres undefined)	n	n	n	n	x
Cc1cc2cc(C(c3nnnn3Cc3ccco3)N3CCc4ccccc4C3)c(=O)[nH]c2cc1C (centres undefined)	45µM	u	n	n	x
FC(F)(F)c1cnc(Nc2ccc(N3CCOCC3)cc2)c(Cl)c1	35µM	22µM	u	u	n
SMILES	BAZ2B inh	G9a block	HP1b binding inh	JMJD2A Tudor	L3MBTL1 inh
C#CCOCCOCCOCCNc1nc(N2CCN(C(=O)[C@H](CO)n3cc([C@@H](N)C(C)C)nn3)CC2)nc(N2CCN(C(=O)[C@H](CCC(=O)O)n3cc([C@@H](N)CCCCN)nn3)CC2)n1	x	x	n	u	n
COc1ccc(C(=O)OCC(=O)NC2CC2)cc1F	x	x	n	n	n
Cc1ccc(S(=O)(=O)Nc2ccc3c4c(cccc24)CC3)c(C)c1	x	x	n	n[11.4 µM]	x
O=C1c2cc(Br)ccc2N(Cc2ccc(Br)cc2)S(=O)(=O)C1c1cc(Cl)c(Cl)cc1[N+](=O)[O-] (centres undefined)	x	x	u	35µM	u
CN1CCN(NC(=O)c2ccc(Cl)c(S(=O)(=O)Nc3ccc(Cl)cc3)c2)CC1	n	n[12.7 µM]	n	n	n
COc1ccc(-n2ccn(Cc3ccccc3C)c(=O)c2=O)cc1	n	n	n	n	x

Source: PubChem (National Center for Advancing Translational Sciences (NCATS))
